We go through eight molecules from PubChem BioAssay (NCI).

About 83,000 compounds went through this panel and 20% of them were active in at least one assay; those are over-represented in the sample as a whole.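 Values shown are percent growth following 48 h exposure of cells in 96-well plates to a single concentration of compound; below 10 was considered active.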 A number with no mark means an inactive call. Activity calls are given as the source filed them.

Test systems include SK-MEL-2 melanoma; EKVX NSCLC; SN12C renal; UO-31 renal; TK-10 renal; ACHN renal; CAKI-1 renal; A498 renal; CCRF-CEM leukemia; MOLT-4 leukemia; RPMI-8226 leukemia; OVCAR-5 ovarian; OVCAR-4 ovarian; SK-OV-3 ovarian; IGROV1 ovarian; OVCAR-3 ovarian; HS 578T breast; NCI/ADR-RES ovarian; OVCAR-8 ovarian.
What all share (assay): NCI-60 one-dose screen, 48 h (100 = growth as untreated, 0 = no growth, -100 = all killed)
What all share (conditions): 10 µM unless noted

Take `CCc1ccc(Oc2c(-c3ccc(OCc4ccc(Cl)cc4)cc3O)nn(C)c2C(F)(F)F)cc1`: the growth with SK-MEL-2 melanoma is -30.7% (active); with EKVX NSCLC it was 9.36% (active); in the experiment with SN12C renal, 4.95% (active); in the experiment with UO-31 renal, -22.9% (active); in the experiment on TK-10 renal, -1.88% (active); in the experiment with ACHN renal it was 5.42% (active). In addition, the growth is 3.34% (active) in the experiment with CAKI-1 renal; -22.6% (active) with A498 renal; 1.82% (active) in the experiment with CCRF-CEM leukemia; -13.6% (active) with MOLT-4 leukemia; -16.8% (active) in the experiment on RPMI-8226 leukemia; 13.2% with OVCAR-5 ovarian. The growth with OVCAR-4 ovarian is 12.5%; in the experiment on SK-OV-3 ovarian, -6.92% (active); with IGROV1 ovarian, 24.3%; in the experiment on OVCAR-3 ovarian, -20.9% (active); in the experiment on HS 578T breast it was 7.74% (active); in the experiment with NCI/ADR-RES ovarian, -3.62% (active).
With `CCCCOc1ccc(/C=N/NC(N)=S)cc1`, the growth in the experiment on SK-MEL-2 melanoma was 85.1%; in the experiment on EKVX NSCLC it was 85.9%; with SN12C renal, 67.5%; in the experiment on UO-31 renal, 43.7%; with TK-10 renal, 77.3%; in the experiment with ACHN renal, 92.3%. Moreover, the growth in the experiment with CAKI-1 renal was 83.7%; in the experiment with A498 renal it was 79.4%; in the experiment with CCRF-CEM leukemia, 37.4%; in the experiment with MOLT-4 leukemia, 46%; in the experiment with RPMI-8226 leukemia, 49.1%; in the experiment on OVCAR-5 ovarian, 93.1%. Further, the growth in the experiment with OVCAR-4 ovarian is 41.3%; in the experiment on SK-OV-3 ovarian, 92.1%; in the experiment on IGROV1 ovarian, 52.3%; with OVCAR-3 ovarian, 63.2%; in the experiment with HS 578T breast, 89.8%; in the experiment with NCI/ADR-RES ovarian it was 85.5%.
As to `COc1ccc(/C=C(/C#N)n2nnc3cccc(F)c32)cc1`, the growth in the experiment with SK-MEL-2 melanoma is -10.4% (active); with EKVX NSCLC, 36.8%; in the experiment with SN12C renal, 28.9%; in the experiment with UO-31 renal it was 26.2%; in the experiment on TK-10 renal, 46.5%; with ACHN renal, 31.5%. Besides, the growth in the experiment on CAKI-1 renal is 22.8%; with A498 renal it was -7.93% (active); in the experiment on CCRF-CEM leukemia it was 21.3%; in the experiment on MOLT-4 leukemia it was 13.8%; in the experiment on OVCAR-8 ovarian, 10.7%; in the experiment on OVCAR-5 ovarian, 19.7%. For the same molecule, the growth was 29.9% with OVCAR-4 ovarian; 29% with SK-OV-3 ovarian; 34.4% in the experiment on IGROV1 ovarian; -18.6% (active) in the experiment on OVCAR-3 ovarian; -16.4% (active) in the experiment on HS 578T breast; -29.6% (active) with NCI/ADR-RES ovarian.
Consider `O=C(/C=C/c1sc(Cl)nc1Cl)c1ccccc1`, for which the growth in the experiment on SK-MEL-2 melanoma was 104%; in the experiment with EKVX NSCLC it was 101%; in the experiment on SN12C renal, 44.8%; in the experiment on UO-31 renal, 90.7%; with TK-10 renal it was 111%; with ACHN renal, 46.9%. Also, the growth was 93.1% in the experiment on CAKI-1 renal; 100% with A498 renal; 34.9% in the experiment with CCRF-CEM leukemia; 32.3% with MOLT-4 leukemia; 14% in the experiment with RPMI-8226 leukemia; 93.5% in the experiment on OVCAR-8 ovarian. In addition, the growth is 99.5% with OVCAR-5 ovarian; 108% in the experiment on OVCAR-4 ovarian; 103% in the experiment with SK-OV-3 ovarian; 46% in the experiment on OVCAR-3 ovarian; 103% in the experiment with HS 578T breast; 101% in the experiment with NCI/ADR-RES ovarian.
Regarding `O=C(/C=C/c1sc(Cl)nc1Cl)c1ccc(F)cc1`, the growth with SK-MEL-2 melanoma was 95.5%; in the experiment with EKVX NSCLC, 88.8%; in the experiment with SN12C renal it was 45.1%; with UO-31 renal it was 85.4%; with TK-10 renal it was 103%; in the experiment with ACHN renal it was 22.4%. Moreover, the growth was 88.2% in the experiment on CAKI-1 renal; 91.9% in the experiment on A498 renal; 37.5% in the experiment on CCRF-CEM leukemia; 48.5% with MOLT-4 leukemia; 0.843% (active) in the experiment on RPMI-8226 leukemia; 83.7% in the experiment with OVCAR-8 ovarian. The growth is 104% with OVCAR-5 ovarian; 102% in the experiment with OVCAR-4 ovarian; 99.4% in the experiment on SK-OV-3 ovarian; 9.39% (active) in the experiment with OVCAR-3 ovarian; 86.8% with HS 578T breast; 98.5% in the experiment on NCI/ADR-RES ovarian.
Turning to `COc1ccc(CN2c3ccccc3CCc3ccccc32)cc1F`, the growth is 27.2% in the experiment on SK-MEL-2 melanoma; 41.1% in the experiment on EKVX NSCLC; 39.1% with SN12C renal; 43.2% in the experiment with UO-31 renal; 62.7% in the experiment with TK-10 renal; 35.6% with ACHN renal. For the same molecule, the growth with CAKI-1 renal is 29.7%; with A498 renal, -6.65% (active); in the experiment on CCRF-CEM leukemia, 4.49% (active); with MOLT-4 leukemia, 16.2%; in the experiment on RPMI-8226 leukemia, 8.72% (active); in the experiment with OVCAR-5 ovarian, 40.7%. In addition, the growth in the experiment on OVCAR-4 ovarian was 42%; in the experiment on SK-OV-3 ovarian it was 38.4%; with IGROV1 ovarian, 51.7%; with OVCAR-3 ovarian, -41.7% (active); in the experiment with HS 578T breast it was 30.2%; in the experiment with NCI/ADR-RES ovarian it was 11.1%.
As to `CC1=C(C)C(=O)C(Nc2cccc(C(=O)OC(C)(C)C)c2)=C(Br)C1=O`, the growth was 106% in the experiment with SK-MEL-2 melanoma; 103% in the experiment on EKVX NSCLC; 85.7% in the experiment on SN12C renal; 71.6% with UO-31 renal; 122% in the experiment with TK-10 renal; 87.5% in the experiment with ACHN renal. Moreover, the growth was 96.4% in the experiment with CAKI-1 renal; 87.3% with A498 renal; 8.53% (active) with CCRF-CEM leukemia; 12.5% in the experiment with MOLT-4 leukemia; 92.4% in the experiment with OVCAR-8 ovarian; 99.9% with OVCAR-5 ovarian. For the same molecule, the growth is 88.8% with OVCAR-4 ovarian; 93.2% in the experiment on SK-OV-3 ovarian; 86.7% in the experiment on IGROV1 ovarian; 77.7% with OVCAR-3 ovarian; 92.8% with HS 578T breast; 94.7% in the experiment on NCI/ADR-RES ovarian.
As to `CCn1cnc2c1c(=O)[nH]c(=O)n2CC1CCC(CNS(=O)(=O)c2ccc(OC3CCOCC3)c(F)c2)CC1` (centres undefined), the growth in the experiment on SK-MEL-2 melanoma was 74.8%; in the experiment on EKVX NSCLC, 68.1%; with SN12C renal, 62.9%; in the experiment on UO-31 renal, 55.2%; with TK-10 renal, 33.7%; with ACHN renal, 72.2%. Also, the growth in the experiment with CAKI-1 renal is 46.2%; in the experiment with A498 renal it was 67.1%; in the experiment on CCRF-CEM leukemia, 52.6%; in the experiment on MOLT-4 leukemia, 63%; in the experiment on OVCAR-8 ovarian it was 60.5%; in the experiment on OVCAR-5 ovarian, 64.1%. The growth is 42% in the experiment with OVCAR-4 ovarian; 31.9% with SK-OV-3 ovarian; 62.6% in the experiment on IGROV1 ovarian; 60.5% with OVCAR-3 ovarian; 15.9% in the experiment on HS 578T breast; 95.8% in the experiment with NCI/ADR-RES ovarian.
